The text below walks through data of PubChem BioAssay AID2685 (National Center for Advancing Translational Sciences (NCATS), 2010).

Each structure is given as a SMILES string. About 2,100 (0.66%) of roughly 320,000 compounds were called active. About 53% were inconclusive and are not listed. This is one part of a sample in which actives are shown more often than they occur. Calls come from the whole dose curve; as a rule, active = well fitted inhibition curve with a large enough effect in the signal ratio, with a control signal flat (not every such curve was filed as active); inconclusive = small, poorly fitted or top-dose-only effect, or effect the other way, or a change in a side signal; inactive = flat fitted curve, though single readings scatter; the % refers to the signal ratio.
Potency is the fitted concentration of half-maximal effect.

The assay can be described thus: qHTS Assay for Lipid Storage Modulators in Drosophila S3 Cells.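 For cell number change: cells counted by Cell Tracker Red CMTPX staining in the red channel.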 For lipid storage change, negative = inhibition: % is set by controls: 0 for no effect and ±100 for the full control effect. The note with it: BODIPY lipid droplet fluorescence, 18-24 h, cells fed with added oleic acid; cell number change: measured here: cell count max response; series mostly up to 46.1 µM. In outline: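 Drosophila S3 cells got compounds at several concentrations plus oleic acid (400 uM solution). Laser-scanning cytometry with 488 nm excitation read lipid droplets at 500-530 nm and cells at 575-640 nm. Percent activity was relative to 20 uM Triacsin C.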
For `COCc1nnc(NS(=O)(=O)c2ccc(F)cc2)s1`, the Potency result was “inactive” and the cell number change is -4.6%.
In the same order, the values of `COc1ccc(/C=C2/SC(=O)N(CCNC(=O)C3CCCN3C(=O)c3cccs3)C2=O)cc1` (configuration not stated) are 20.6 µM (active) and -3.84%.
In the same order, the values of `C=CCn1c(SCc2nc3ccccc3nc2C)nnc1-c1ccoc1C` are “inactive” and -18.3%.
As for `COc1ccc(C(=O)NCCNc2nc3ccc(C)cc3cc2C#N)cc1OC`, the Potency result was “inactive”.
For `O=C(O)C1CC(=O)N(C2CCCCC2)C1c1ccccc1` (configuration not stated), the Potency entry was “inactive” and the cell number change amounted to -5.69%.
Turning to `CCOc1ccc(C(C(=O)NC2CCCC2)N(CCCO)C(=O)c2ccc(-c3ccccc3)[nH]2)cc1` (configuration not stated), the Potency result was “inactive” and the cell number change is 42.7%.
Turning to `CCc1cccc(NC(=O)CCCN2C(=O)C(c3ccccc3)Oc3cccnc32)c1` (configuration not stated), the Potency is 20.6 µM (active) and the cell number change was 12%.
As to `CC(C)Cn1c(CCNC(=O)c2ccco2)nc2ccccc21`, the Potency was 3.66 µM (active).
On to `COc1ccc(Cl)cc1NC(=O)COC(=O)c1c(-c2ccccc2)noc1C`, for which the Potency entry is “inactive” and the cell number change is -24.6%.
The corresponding values for `CCOC(=O)C(C(=O)OCC)c1c([N+](=O)[O-])c(=O)n2c3c(cccc13)CCC2` are “inactive” and 0.163%.
For `O=C(CC(Sc1ccc(Br)cc1)C(=O)O)c1ccc(F)cc1` (configuration not stated), the Potency result is “inactive” and the cell number change amounted to -1.05%.
Turning to `C=CCN(Cc1cn(C)nc1-c1cccc(Cl)c1)C1CCS(=O)(=O)C1` (configuration not stated), the Potency entry is “inactive” and the cell number change is -4.76%.
In the same order, the values of `CCCCCN(C(=O)CN1CCC(Cc2ccccc2)CC1)c1c(N)n(CCCC)c(=O)[nH]c1=O` are “inactive” and 27.6%.
Consider `CCc1nn(CCCC(=O)N2CCN(c3cccc(C)c3C)CC2)c(=O)c2cc3occc3n12`, for which the Potency result was “inactive”.
On to `CCN=C1S/C(=C\c2cc(Br)c(O)c(OC)c2)C(=O)N1CC`, for which the Potency result is “inactive” and the cell number change was -10.5%.
Regarding `Cc1cc(Cl)ccc1NC(=O)CN1CCN(C(=O)c2ccco2)CC1`, the Potency is 4.61 µM (active) and the cell number change is 2.78%.
As to `COc1ccc(N2CCN(C(=O)CN3C(=O)NC4(CCCCCC4)C3=O)CC2)cc1`, the Potency was 5.8 µM (active) and the cell number change is -6.83%.
With `Cc1ccc(C(=O)N2CCN=C2SCc2ccc([N+](=O)[O-])cc2)cc1`, the Potency entry is “inactive” and the cell number change came out at 4.98%.
Turning to `Clc1ccc(OCc2cn3cccnc3n2)c2ncccc12`, the Potency result was “inactive”.
For the molecule `O=C(c1ccco1)N1CCCC(c2nc3c(nnn3Cc3ccccc3)c(=O)[nH]2)C1` (configuration not stated), the Potency result is “inactive” and the cell number change was 1.8%.
As to `CCc1ccc(-c2cc(C)no2)cc1S(=O)(=O)NCCc1ccccc1`, the Potency entry was “inactive” and the cell number change was 13.1%.
With `CN(C)S(=O)(=O)c1cc(NC(=O)c2ccc(-n3ccnc3)c([N+](=O)[O-])c2)ccc1Cl`, the Potency was 20.6 µM (active) and the cell number change is 5.46%.
`Cn1c(CNC(=O)c2ccc3c(c2)OCO3)nnc1SCC(=O)Nc1ccccc1F`: the Potency result was “inactive” and the cell number change was 3.42%.
The corresponding values for `CCN1CCN(Cc2c(C)[nH]c3ccc(OC)cc3c2=O)CC1` are “inactive” and 9.98%.
The corresponding values for `O=C(CN(C(=O)c1csnn1)c1ccc(Cl)cc1)NCc1ccc2c(c1)OCO2` are “inactive” and 3.81%.
In the same order, the values of `CC(=O)N1CCN(C(=S)c2ccc(Cl)cc2)CC1` are “inactive” and -11.3%.
Take `COc1cccc(CNC(=O)COc2cc3c(c4oc(=O)cc(C)c24)CCC(C)(C)O3)c1`: the Potency was 1.3 µM (active) and the cell number change was -18.8%.
As to `CCN(CC)S(=O)(=O)c1ccc(C(=O)NCCCN=C2NS(=O)(=O)c3ccccc32)cc1`, the Potency entry was “inactive” and the cell number change was 17.2%.
As to `CCc1cc(=O)oc2c3c(cc(OCC(=O)NCc4ccncc4)c12)OC(C)(C)CC3`, the Potency entry is “inactive” and the cell number change came out at 18.3%.
In the same order, the values of `Cc1cc(C)nc(SCC(=O)Nc2nccs2)n1` are “inactive” and 13.1%.
In the case of `O=S(=O)(c1ccc2c(c1)N(Cc1ccc(Cl)cc1)C1CCCN21)N1CCOCC1` (configuration not stated), the Potency entry is “inactive” and the cell number change was -5.65%.
For `CC(=O)N1CCN(c2ccc(NC(=O)c3ccco3)cc2)CC1`, the Potency result is “inactive” and the cell number change came to -9.52%.
Turning to `COCC(=O)NCCSc1c(C)[nH]c2ccccc12`, the Potency entry was “inactive”.
For `CCc1ccccc1N(CC(=O)Nc1cccc(N(C)S(C)(=O)=O)c1)S(C)(=O)=O`, the Potency entry is “inactive” and the cell number change was determined as 5.08%.
On to `O=C1C(NS(=O)(=O)c2cccs2)=C(N2CCOCC2)C(=O)c2ccccc21`, for which the Potency result is “inactive” and the cell number change came to -7.78%.
For `Cc1ccccc1NS(=O)(=O)c1ccc(NS(=O)(=O)c2cccs2)cc1`, the Potency entry is “inactive” and the cell number change was 22.7%.
For the molecule `O=C(NCc1ccccc1)/C(=C/c1ccc([N+](=O)[O-])cc1)NC(=O)c1ccco1`, the Potency entry is “inactive” and the cell number change is -3.81%.
With `CC(=O)c1ccc(N2CCN(S(=O)(=O)c3ccc(-c4cc(C)no4)s3)CC2)cc1`, the Potency result is “inactive”.
As for `CC(=O)N/N=C(\C)CC(=O)Nc1cccc2c1CCCC2`, the Potency result was “inactive” and the cell number change was -11.4%.
For `Cn1c(C(=O)N2CCN(c3ccc(Cl)cc3)CC2)cc2c(=O)[nH]c3ccccc3c21`, the Potency entry was “inactive” and the cell number change was 18.3%.
As for `COc1ccc(-c2cc(C(=O)N3CCCCCC3)c3ccccc3n2)c(OC)c1`, the Potency result was “inactive”.
As for `CCOCCCNC(=O)c1cccs1`, the Potency is 6.51 µM (active) and the cell number change is 17.5%.
On to `O=C(c1cccc(C(=O)N2CCN(c3ccccc3)CC2)c1)N1CCN(c2ccccc2)CC1`, for which the Potency entry is “inactive” and the cell number change is -3.1%.
`CS(=O)(=O)Nc1ccc(S(=O)(=O)NCCc2ccccc2)cc1`: the Potency result is “inactive”.
Turning to `Cc1ccccc1NC(=O)C(C)Sc1nnc(-c2ccncc2)n1CC1CCCO1` (configuration not stated), the Potency is 2.31 µM (active) and the cell number change was 3.95%.
On to `Cc1ccsc1C(=O)N(C)CC(=O)Nc1ccccc1Br`, for which the lipid storage change, negative = inhibition was 15.6% [at 0.0737 µM] (inactive).
For the molecule `Cc1cc(C)nc(N2CCC(C(=O)O)CC2)n1`, the Potency entry was “inactive”.
`CCOc1ccc(NS(=O)(=O)c2c(C)nc3sccn3c2=O)cc1`: the Potency result is “inactive” and the cell number change is -0.288%.
With `Cn1c(SCC(=O)NCc2ccco2)nnc1-c1ccc(S(=O)(=O)N2CCOCC2)cc1`, the Potency is 5.8 µM (active) and the cell number change is -9.46%.
`COC(=O)c1c(N)sc(C(=O)N2CCOCC2)c1C`: the Potency result was “inactive” and the cell number change is 8.28%.
Take `CC(=O)N/N=C(\C)CC(=O)Nc1cccc(C(F)(F)F)c1`: the Potency result is “inactive” and the cell number change is 5.44%.
In the same order, the values of `NS(=O)(=O)c1cccc(NS(=O)(=O)c2ccc3ccccc3c2)c1` are “inactive” and -9.72%.
In the same order, the values of `CCCC1(c2ccccc2)NC(=O)N(CC(=O)c2[nH]c(C)c(C(=O)OCC)c2C)C1=O` (configuration not stated) are 8.2 µM (active) and -26.5%.
In the same order, the values of `Cc1ccc(S(=O)(=O)CC(=O)Nc2ncc([N+](=O)[O-])s2)cc1` are “inactive” and -14.4%.
Take `CCc1cccc(NC(=S)N(CCN(C)C)C(C)c2ccncc2)c1` (configuration not stated): the Potency result is “inactive” and the cell number change came to -2.18%.
For `CCCCC[C@H]1CN(CCc2ccccc2)C(=O)[C@@H]1CC(=O)NCc1ccc(OC)cc1`, the Potency result was “inactive” and the cell number change stood at -13.8%.
